Structures are written as SMILES. Counter-ions that a name gives are not always drawn.

One experiment concerns HCC1937. Kind of experiment: relative cell viability, compound + erastin, vs DMSO (fraction of DMSO control); higher = less growth inhibition. As to conditions: 72 h.
For the next experiment, the system named is MDA-MB-231. Described as above. As to conditions: 72 h.
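Further: viability read by CCK-8 kit in 96-well plates, part of a combination screen pairing lipid-metabolism-targeting compounds with erastin.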

In the case of `CC(c1cc2ccccc2s1)N(O)C(N)=O` (configuration not stated) [Zileuton] + CCOc1ccccc1-n1c(C(C)N2CCN(C(=O)COc3ccc(Cl)cc3)CC2)nc2ccccc2c1=O [erastin], the relative cell viability in the experiment with HCC1937 amounted to 0.847; in the experiment with MDA-MB-231, 0.595.

Turning to `CC1=C(/C=C/C(C)=C/C=C/C(C)=C/C=C/C=C(C)/C=C/C=C(C)/C=C/C2=C(C)C(=O)[C@@H](O)CC2(C)C)C(C)(C)C[C@H](O)C1=O` [Astaxanthin] + CCOc1ccccc1-n1c(C(C)N2CCN(C(=O)COc3ccc(Cl)cc3)CC2)nc2ccccc2c1=O [erastin], the relative cell viability in the experiment on HCC1937 came to 0.674; in the experiment with MDA-MB-231, 1.56.

With `CC(C)c1c(C(=O)Nc2ccccc2)c(-c2ccccc2)c(-c2ccc(F)cc2)n1CC[C@@H](O)C[C@@H](O)CC(=O)O` [Atorvastatin Calcium] + CCOc1ccccc1-n1c(C(C)N2CCN(C(=O)COc3ccc(Cl)cc3)CC2)nc2ccccc2c1=O [erastin], the values for the relative cell viability with HCC1937 and in the experiment on MDA-MB-231 were 0.357 and 0.337, respectively.

Regarding `C[C@H](CCC(=O)O)[C@H]1CC[C@H]2[C@@H]3CC[C@@H]4C[C@H](O)CC[C@]4(C)[C@H]3CC[C@]12C` [Lithocholic acid] + CCOc1ccccc1-n1c(C(C)N2CCN(C(=O)COc3ccc(Cl)cc3)CC2)nc2ccccc2c1=O [erastin], the relative cell viability in the experiment on HCC1937 was determined as 0.832; in the experiment with MDA-MB-231 it was 0.688.

Take `CCCCCCS(=O)(=O)NC(=O)c1ccc(CSCc2ccc(-c3ccccc3)cc2)cc1` + CCOc1ccccc1-n1c(C(C)N2CCN(C(=O)COc3ccc(Cl)cc3)CC2)nc2ccccc2c1=O [erastin]: the relative cell viability in the experiment with HCC1937 was determined as 0.705; with MDA-MB-231, 0.733.

With `C[C@H](CCC(=O)O)[C@H]1CC[C@H]2[C@@H]3C[C@H](O)[C@@H]4C[C@H](O)CC[C@]4(C)[C@H]3CC[C@]12C` [Hyodeoxycholic acid] + CCOc1ccccc1-n1c(C(C)N2CCN(C(=O)COc3ccc(Cl)cc3)CC2)nc2ccccc2c1=O [erastin], the relative cell viability in the experiment with HCC1937 is 0.767; in the experiment on MDA-MB-231, 0.881.

For the molecule `C[C@H]1N=C(N(C)C)N=C(N)N1` [Imeglimin hydrochloride] + CCOc1ccccc1-n1c(C(C)N2CCN(C(=O)COc3ccc(Cl)cc3)CC2)nc2ccccc2c1=O [erastin], the relative cell viability in the experiment with HCC1937 was 0.69; with MDA-MB-231, 0.695.

As to `CCC(=O)O[C@]1(C(=O)SCF)[C@H](C)C[C@H]2[C@@H]3C[C@H](F)C4=CC(=O)C=C[C@]4(C)[C@@]3(F)[C@@H](O)C[C@@]21C` [Fluticasone propionate] + CCOc1ccccc1-n1c(C(C)N2CCN(C(=O)COc3ccc(Cl)cc3)CC2)nc2ccccc2c1=O [erastin], the values for the relative cell viability in the experiment on HCC1937 and in the experiment on MDA-MB-231 were 0.967 and 0.545, respectively.

In the case of `CC(=O)Nc1nc(C)c(S(=O)(=O)Nc2ccc(C(O)(C(F)(F)F)C(F)(F)F)cc2)s1` + CCOc1ccccc1-n1c(C(C)N2CCN(C(=O)COc3ccc(Cl)cc3)CC2)nc2ccccc2c1=O [erastin], the relative cell viability with HCC1937 is 0.956; with MDA-MB-231, 1.1.

Turning to `CCCCCCCCCCOc1ccc(C(=O)Nc2cc(C(=O)NCCCC)ccc2SC)cc1` + CCOc1ccccc1-n1c(C(C)N2CCN(C(=O)COc3ccc(Cl)cc3)CC2)nc2ccccc2c1=O [erastin], the figures for the relative cell viability in the experiment on HCC1937 and in the experiment with MDA-MB-231 were 0.739 and 0.845, respectively.

In the case of `O=C(O)c1ccnc(N2CC(O)(c3ccc(OCc4c(-c5c(Cl)cccc5Cl)noc4C4CC4)cc3Cl)C2)c1` [Cilofexor] + CCOc1ccccc1-n1c(C(C)N2CCN(C(=O)COc3ccc(Cl)cc3)CC2)nc2ccccc2c1=O [erastin], the figures for the relative cell viability in the experiment with HCC1937 and in the experiment on MDA-MB-231 were 0.577 and 0.692, respectively.

As for `CC1CC(OC(=O)C(O)c2ccccc2)CC(C)(C)C1` (configuration not stated) [Cyclandelate] + CCOc1ccccc1-n1c(C(C)N2CCN(C(=O)COc3ccc(Cl)cc3)CC2)nc2ccccc2c1=O [erastin], the values for the relative cell viability in the experiment on HCC1937 and in the experiment on MDA-MB-231 were 0.828 and 0.606, respectively.

On to `COc1cc(N2CCN(C)CC2)ccc1Nc1ncc2c(n1)N(C)c1ccccc1C(=O)N2` + CCOc1ccccc1-n1c(C(C)N2CCN(C(=O)COc3ccc(Cl)cc3)CC2)nc2ccccc2c1=O [erastin], for which the relative cell viability in the experiment with HCC1937 turned out to be 0.365; with MDA-MB-231, 0.788.

In the case of `O=C(O)Cn1nnc(-c2cc(N3CCC(Oc4cc(F)ccc4Br)CC3)no2)n1` + CCOc1ccccc1-n1c(C(C)N2CCN(C(=O)COc3ccc(Cl)cc3)CC2)nc2ccccc2c1=O [erastin], the relative cell viability with HCC1937 was 0.529; in the experiment on MDA-MB-231, 0.679.

Take `C=C[C@H]1CN2CC[C@H]1C[C@@H]2[C@@H](O)c1ccnc2ccc(OC)cc12` [Quinidine sulfate] + CCOc1ccccc1-n1c(C(C)N2CCN(C(=O)COc3ccc(Cl)cc3)CC2)nc2ccccc2c1=O [erastin]: the relative cell viability worked out at 0.7 in the experiment on HCC1937 and 0.398 in the experiment with MDA-MB-231.

For `O=C1/C(=C/c2cccs2)CC/C1=C\c1cccs1` + CCOc1ccccc1-n1c(C(C)N2CCN(C(=O)COc3ccc(Cl)cc3)CC2)nc2ccccc2c1=O [erastin], the relative cell viability with HCC1937 stood at 0.514; with MDA-MB-231 it was 0.658.

Values taken from the supplement of paper PMC9492666.
